# In all, about 20,000 compounds went through this assay and about 85 (0.4%) were called active.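 The calls were made as follows: active = cell survival signal 2 SD away from solvent-only control wells, confirmed on one or two retests; inactive = the rest.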 For the sample, actives were picked, then their nearest neighbours and some compounds at random.
# Assay: phospholipid synthesis inhibitors, CHO cells, primary screen, ZR-82 cells, Enamine library, screen 3 (AID 1347385);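 also: 3 h compound exposure then viability read about one day after UV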
# Conditions: ZR-82 CHO cells, pyrene fatty acid UV survival, CellTiter Blue, peroxisome-deficient CHO-K1 mutant line, plus DGAT-1, DGAT-2 and ACAT inhibitors; at 10 µM unless noted
row,SMILES,outcome
1,O=C1Nc2ccc([N+](=O)[O-])cc2/C1=N/n1cnnc1,inactive [setting not given]
2,FC(F)Oc1ccc(Cl)c(C2Nc3ccccc3-c3nc4ccccc4n32)c1 (centres undefined),inactive
3,Cc1cc(NC(=O)COC(=O)C2=NNC(=O)CC2)no1,inactive
4,COC(=O)CNC(=O)c1ccc([N+](=O)[O-])o1,inactive
5,O=c1c(Cl)c(N2CCCC2)cnn1-c1ccccc1,inactive
6,O=C1NNS(=O)(=O)c2ccccc21,inactive
7,COc1ccc(OCCN2CCN(C(=N)N)CC2)cc1,inactive
8,Nc1nnc(SCC(=O)O)s1,inactive
9,C=CCOc1c(Cl)cc(S(=O)(=O)c2cc(Cl)c(O)c(Cl)c2)cc1Cl,inactive
10,O=S(=O)(c1ccc(Cl)c(N=C2SCCN2C2CCCCC2)c1)N1CCOCC1,inactive
11,CC(C)CN(C1CCS(=O)(=O)C1)S(=O)(=O)c1ccc(Cl)cc1 (centres undefined),inactive
12,CCNC(=S)N1CCN(S(=O)(=O)c2ccc(Cl)s2)CC1,inactive
13,Clc1ccc(C=Nc2ccc3c(c2)OCO3)c(Cl)c1,inactive
14,C=CCN(CC=C)CC(=O)Nc1sc2c(c1C(N)=O)CCCC2,inactive
15,CCCc1ccc(C2=C(C)SC3=NS(=O)(=O)CCN32)cc1,inactive
16,Clc1cc(CSc2nnnn2C2CC2)cc2c1OCCO2,inactive
17,O=[N+]([O-])c1ccc2[nH]c(O)c(N=Nc3ccc(C(F)(F)F)cc3[N+](=O)[O-])c2c1,inactive
18,Cc1cc(C(=O)C(C)n2cnc3c2c(=O)n(C)c(=O)n3C)c(C)n1Cc1ccco1 (centres undefined),inactive
19,O=C1CN(Cc2csc(-c3cccs3)n2)CCN1,inactive
20,O=C1CCC(C(=O)OCC(=O)c2ccc(Br)s2)=NN1,inactive
21,O=S1(=O)CCC(N(Cc2ccco2)S(=O)(=O)c2ccc(S(=O)(=O)N3CCCC3)cc2)C1 (centres undefined),inactive
22,CCOC(=O)c1sc2nc(C(C)Sc3ncnc4sc5c(c34)CCC5)[nH]c(=O)c2c1C (centres undefined),inactive
23,CC(N=C1NS(=O)(=O)c2ccccc21)C(=O)OC1CCOC1=O (centres undefined),inactive
24,COc1ccc(C2=NN3C(C2)c2ccccc2OC32CCCC2)c(OC)c1 (centres undefined),inactive

row,SMILES,outcome
1,CC(C)N(CCNS(=O)(=O)c1ccccc1)C(C)C,inactive
2,O=c1oc2cc(O)c(Cl)cc2c2c1CCCC2,inactive
3,NC(=S)c1cccc(Br)c1,inactive
4,CCOc1cc(C)c(S(=O)(=O)N2CCCC2)cc1C(C)C,inactive
5,COc1cc(S(=O)(=O)n2c([N+](=O)[O-])cnc2C)ccc1Br,inactive
6,CC(C)(C)C1CCC(C(=O)OCC(=O)c2ccc(Cl)s2)CC1 (centres undefined),inactive
7,S=C(Nc1ccc(Cl)c(Cl)c1)NC12CC3CC(CC(C3)C1)C2,inactive
8,CC(C)CC(NC(=O)NC1CCCCC1)C(=O)O (centres undefined),inactive
9,COC(=O)C(C)N (centres undefined),inactive
10,Nc1ccc([N+](=O)[O-])c(OC(F)F)c1,inactive
11,O=P1(Nc2cc(C(F)(F)F)ccc2Cl)C=C(c2ccccc2)OC(c2ccccc2)=C1,inactive
12,Clc1ccc(Cl)c(-c2ccc(-c3ncc(-c4cccs4)o3)o2)c1,inactive
13,O=S(=O)(Nc1ncccn1)c1ccc(NC(=S)Nc2cccnc2)cc1,inactive
14,CCCCNC(=S)N(C)/N=C1\C(=O)Nc2ccc([N+](=O)[O-])cc21,inactive [setting not given]
15,CC(C)CNC(=O)NC(=O)C1CCCCC1,inactive
16,COC(=O)c1cc(C(O)(C(F)(F)F)C(F)(F)F)c(N=CN(C)C)s1,inactive
17,C=CCN=c1scc(-c2ccc(OC)cc2)n1/N=C/c1ccc(OC(F)F)cc1,inactive [setting not given]
18,CC1CCC2(CC1)NC(=O)N(CC1CC1(Cl)Cl)C2=O (centres undefined),inactive
19,C=CCNC(=S)NN=C1c2ccccc2-c2ccccc21,inactive
20,CC(C)CC(C(=O)NNC(=O)c1ccco1)N1C(=O)C2CC=CCC2C1=O (centres undefined),inactive
21,C=CCn1c(SCc2c(C)noc2C)nc2sc3c(c2c1=O)CCC(C)C3 (centres undefined),inactive
22,Nc1scc[n+]1Cc1cccc2cccnc12,inactive
23,CCN(CC)c1ccc([P+](CC)(c2ccc(N(CC)CC)cc2)c2ccc(N(CC)CC)cc2)cc1,inactive
24,O=[N+]([O-])c1c(Sc2nnnn2-c2ccccc2)nc2sccn12,inactive

row,SMILES,outcome
1,CCN(CC)[P+](N)(c1nc2ccccc2n1C)N(CC)CC,inactive
2,O=S1(=O)CCC(NS(=O)(=O)c2ccc(Cl)c(Cl)c2)C1 (centres undefined),inactive
3,CCOC(=O)c1c(N)sc2c1CCCS2,inactive
4,NC1=NC(=O)/C(=C\c2ccc3c(c2)OCO3)S1,inactive
5,Cc1cc(C(=O)Cn2cnc3c2c(=O)n(C)c(=O)n3C)c(C)n1CCC1=CCCCC1,inactive
6,Cn1/c(=N/N=C/C(Cl)=C/c2ccccc2)sc2ccccc21,inactive [setting not given]
7,COCCn1c(C)cc(C(=O)COC(=O)Cn2c(C)csc2=O)c1C,inactive
8,Fc1ccc(Cn2c3[n+](c4ccc(C(F)(F)F)cc42)CCCCC3)cc1,inactive
9,CC(C)NC(=S)NN=C1CCCCCCCCCCC1,inactive
10,Cc1cc2ncn(Cc3ccc(C(C)C)cc3)c2cc1C,inactive
11,O=S1(=O)CCC(NC2CCCCC2)C1 (centres undefined),inactive
12,O=C(O)c1sc2cc(F)ccc2c1Cl,inactive
13,COc1ccc(-c2noc(CSc3ncccn3)n2)cc1OC,inactive
14,CCCCn1c(N)c(N(CC)C(=O)/C=C/c2ccco2)c(=O)[nH]c1=O,inactive
15,O=[N+]([O-])c1cc(CN2CCOCC2)c2c(c1)OCOC2,inactive
16,c1ccc(OCc2nc(-c3ccccn3)n[nH]2)cc1,inactive
17,O=[N+]([O-])c1ccc(NC(=S)N=C2c3ccccc3CN2c2ccc(Cl)cc2)cc1,inactive
18,CC1=C(C(C)C)Nc2nnnn2C1c1ccc(Br)cc1 (centres undefined),inactive
19,Cc1nc(SCC(=O)N2CCNC2=O)n(CC(C)C)c1C,inactive
20,CCCSc1nsc(N)n1,inactive
21,Cc1cc(-c2csc(N)n2)c(C)c(C)c1C,inactive
22,FC(F)Sc1nc(-c2ccc(Br)cc2)nc2ccccc12,inactive
23,COC(CNc1ncnc2sc3c(c12)CCC3)OC,inactive
24,O=c1/c(=C/c2ccc(F)cc2)sc2n1CCN=2,inactive

row,SMILES,outcome
1,COCCNC(=O)NC(=O)N(C1CCCCC1)S(C)(=O)=O,inactive
2,CCNc1n[nH]c(=S)s1,inactive
3,CC1CNC(=O)NC1=O (centres undefined),inactive
4,O=C(CSc1nc2sc3c(c2c(=O)n1C1CCCC1)CCCC3)N1CCCC1,inactive
5,O=c1oc2ccccc2c(O)c1C=Nc1ccccc1Br,inactive
6,O=C(CN1C(=O)NC2(CCCC2)C1=O)NC1CCSc2ccc(F)cc21 (centres undefined),inactive
7,CC(=O)c1c(C)[nH]c(C(=O)OCC(=O)c2cc(C)n(CC3CCCO3)c2C)c1C (centres undefined),inactive
8,Fc1ccc(-c2nnc(-c3nnc(-c4ccc(F)cc4)c(-c4ccccc4)n3)nc2-c2ccccc2)cc1,inactive
9,O=c1cc(COc2cc(Cl)c(Cl)cc2Cl)nc2ccc(Br)cn12,inactive
10,Clc1ccc2nc(CSc3ccc4ccccc4c3)cn2c1,inactive
11,O=C(Nn1c(-c2cccs2)nc2sc3c(c2c1=O)CCCC3)c1cccs1,inactive
12,O=C1OC(c2ccccc2)=N/C1=C\c1ccc(C(F)(F)F)cc1,inactive
13,c1nc(N2CCN(c3ncnc4sc5c(c34)CCCC5)CC2)c2c3c(sc2n1)CCCC3,inactive
14,C=CCNS(=O)(=O)c1ccc2c(c1)OCCO2,inactive
15,CCOC(=O)/C=C1\SCC(=O)N1CCSc1nnc(C)s1,inactive
16,Nc1c(C(=O)CSc2cc(F)ccc2F)c(=O)[nH]c(=O)n1C1CC1,inactive
17,O=C1CSC2=NCN(c3ccccc3)CN12,inactive
18,O=[N+]([O-])c1ccc(-c2c[n+](=O)c3c(n2[O-])CCCCC3)cc1,inactive
19,Cc1cc(C)nc(N/N=C/c2ccncc2)n1,inactive [setting not given]
20,Fc1ccc(-n2c(-c3ccc(Cl)cc3Cl)n[nH]c2=S)cc1Cl,inactive
21,COc1ccc(C2=CC(c3ccc(OC)c(OC)c3)n3ncnc3N2)cc1OC (centres undefined),inactive
22,CCOC(=O)C1=C(C)NC2=C(C(=O)CC(C)(C)C2)C1C (centres undefined),inactive
